Data published in PubChem BioAssay (NCATS).
Several values for one entry are separate records, joined by “and”; a condition that tells them apart may be missing. Identical values can stand only once. Inconclusive results are not listed. Activity calls are given as the source filed them. Unless noted, calls come from the whole dose curve; as a rule, active = well fitted curve in the direction sought with a large enough effect; inconclusive = small, poorly fitted or top-dose-only effect, or another doubt; inactive = no such curve, though single readings can be large; an effect the other way counts as inactive or inconclusive.

Experiments:
[1] = NFAT Signaling Pathway (AID 444; active = well fitted curve in either direction with a large enough effect, not every such curve was filed as active;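 note: carbachol stimulus at about its EC50 of 1 µM final; % is set by controls: 0 for no effect and ±100 for the full control effect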); settings: Jurkat NFAT-bla M1, carbachol, beta-lactamase ratio, 5 h; at 17.2 µM (top of the series) unless noted
In short: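 Jurkat cells carrying an NFAT-driven β-lactamase reporter and co-transfected muscarinic M1 receptor were treated with compound plus carbachol (1 uM final, an EC50 level) for 5 h at 37 °C. CCF4 loading followed for 1 h at RT; 460/530 nm ratio gave %activity.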

[2] = Stat Signaling Pathway (AID 446; active = well fitted curve in either direction with a large enough effect, not every such curve was filed as active;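 note: ME-180 cervical cancer cells given 40 pM IL-6 alongside compound; SIE-controlled beta-lactamase reporter measured as 460/530 nm FRET emission ratio; % is set by controls: 0 for no effect and ±100 for the full control effect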)
In short: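 Overnight-plated ME-180 cells bearing a STAT Inducible Element beta-lactamase reporter; 5 h co-exposure to compound and 40 pM IL-6; values normalized to 300 pM IL-6 and 125 nM JAK inhibitor controls.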

[3] = target: Glucocorticoid receptor (Homo sapiens) (UniProt P04150); test: GR-GFP Redistribution (AID 450;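 active = compounds whose dose series gives a full or clear partial fitted curve of increased nuclear translocation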; note: potency is the fitted concentration of half-maximal effect); settings: U2OS GR-GFP nuclear translocation, laser cytometry, 2 h
[4] = target: Glucocorticoid receptor (Homo sapiens) (UniProt P04150); test: GR-EFC Redistribution (AID 451; calls by dose curve; note: potency is the fitted concentration of half-maximal effect); settings: CHO-K1 GR-EFC translocation, beta-gal luminescence, 2 h
In short: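 CHO-K1 cells stably expressing nuclear-localized β-gal enzyme acceptor and GR fused C-terminally to the enzyme donor fragment; ligand-driven nuclear translocation restores β-gal by complementation. Compounds titrated up to 46 uM final, 2 h at 37 °C; luminescence read.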

[5] = target: ATP-dependent 6-phosphofructokinase (Trypanosoma brucei brucei) (UniProt O15648); test: qHTS Assay to Find Inhibitors of T. brucei phosphofructokinase: hit validation (AID 492961);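 note: luminescence reports ADP formed as PFK phosphorylates fructose-6-phosphate with ATP; % is set by controls: 0 for no effect and ±100 for the full control effect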
In short: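 Reaction: 0.1 M triethanolamine pH 8.0, 5 mM MgCl2, F6P 0.5 mM, ATP 0.1 mM, PFK 1.25 nM, 45 min RT. Read-out: ADP-Glo luminescence. Analysis: concentration-response fits, classed by r2 and efficacy.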

[6] = S16 Schwann cell PMP22 intronic element firefly luciferase assay (AID 624032);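 note: plate controls were DMSO for no effect and PTC124 positive control mean for full effect; nearly all actives have a fitted effect of over 30% in size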
In short: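 Rat S16 Schwann cells stably carrying a PMP22 intronic element-driven Fluc reporter were seeded overnight, then exposed to compounds for 24 h at 37 °C. Luminescence was normalized to PTC124 (positive control) and DMSO (0% activity).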

7G8 = test: qHTS profiling for inhibitors of Plasmodium falciparum proliferation (AID 504749); note: nearly all actives have a fitted effect of over 60% in size; note: potency is the fitted concentration of half-maximal effect; settings: P. falciparum in erythrocytes, SYBR Green DNA, 72 h; series mostly up to 12.8 µM
In short: (§1)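 Quantitative HTS: compounds pinned into medium, infected erythrocytes added (0.3% parasitemia, 2.5% hematocrit), 72 h culture at 37 C under 5% CO2. Saponin/Triton lysis with SYBR Green I, overnight RT, then fluorescence read.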

ATS189 = test: as above; settings: P. falciparum in erythrocytes, SYBR Green DNA, 72 h; series mostly up to 12.8 µM
In short: as §1

ATS95 = test: as above; settings: P. falciparum in erythrocytes, SYBR Green DNA, 72 h; series mostly up to 12.8 µM
In short: as §1

CP203 = test: as above; settings: P. falciparum in erythrocytes, SYBR Green DNA, 72 h; series mostly up to 12.8 µM
In short: as §1

CP215 = test: as above; settings: P. falciparum in erythrocytes, SYBR Green DNA, 72 h; series mostly up to 12.8 µM
In short: as §1

CP286 = test: as above; settings: P. falciparum in erythrocytes, SYBR Green DNA, 72 h; series mostly up to 12.8 µM
In short: as §1

CP335 = test: as above; settings: P. falciparum in erythrocytes, SYBR Green DNA, 72 h; series mostly up to 12.8 µM
In short: as §1

DIV14 = test: as above; settings: P. falciparum in erythrocytes, SYBR Green DNA, 72 h; series mostly up to 12.8 µM
In short: as §1

DIV17 = test: as above; settings: P. falciparum in erythrocytes, SYBR Green DNA, 72 h; series mostly up to 12.8 µM
In short: as §1

GB4 = test: as above; settings: P. falciparum in erythrocytes, SYBR Green DNA, 72 h; series mostly up to 12.8 µM
In short: as §1

W2 = test: as above; settings: P. falciparum in erythrocytes, SYBR Green DNA, 72 h; series mostly up to 12.8 µM
In short: as §1

[7] = target: Cytochrome P450 1A2 (Homo sapiens) (UniProt P05177); test: p450-cyp1a2 (AID 410; calls by dose curve; note: potency is the fitted concentration of half-maximal effect;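 for activity change, negative = inhibition: -100% = full effect of reference inhibitor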)
In short: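 O-Demethylation of luciferin 6' methyl ether by human CYP1A2 is monitored as luciferase luminescence. Substrate sits at Km (100uM); enzyme is 20nM. Values are scaled to 57 uM furafylline as maximal inhibition.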

[8] = target: Cytochrome P450 2C19 (Homo sapiens) (UniProt P33261); test: qHTS Assay for Inhibitors and Substrates of Cytochrome P450 2C19 (AID 899); note: % is set by controls: 0 for no effect and ±100 for the full control effect; nearly all actives have a fitted effect of over 60% in size
In short: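 In 50mM KPO4, the reaction held 5nM enzyme and KM-level (10uM) Luciferin-H EGE; it ran 60 min at 37C after NADPH regeneration and a 10 min compound preincubation. Luminescence values were scaled to 57uM ketoconazole as complete inhibition.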

[9] = target: DNA dC->dU-editing enzyme APOBEC-3G (Homo sapiens) (UniProt Q9HC16); test: qHTS for inhibitors of Vif-A3G interactions: Validation (AID 588379); note: 0% is about no effect
In short: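 Yellow fluorescence (Ex 488, Em 500-530) of Vif-coexpressing HeLa A3G-eYFP cells, scanned by Acumen cytometer, reports blocked A3G degradation. Cells plated at 700/well overnight at 37 deg C before compound addition, then a further overnight compound incubation at 37 deg C.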

Sequence of ATP-dependent 6-phosphofructokinase (Trypanosoma brucei brucei) (O15648 whole entry, looked up): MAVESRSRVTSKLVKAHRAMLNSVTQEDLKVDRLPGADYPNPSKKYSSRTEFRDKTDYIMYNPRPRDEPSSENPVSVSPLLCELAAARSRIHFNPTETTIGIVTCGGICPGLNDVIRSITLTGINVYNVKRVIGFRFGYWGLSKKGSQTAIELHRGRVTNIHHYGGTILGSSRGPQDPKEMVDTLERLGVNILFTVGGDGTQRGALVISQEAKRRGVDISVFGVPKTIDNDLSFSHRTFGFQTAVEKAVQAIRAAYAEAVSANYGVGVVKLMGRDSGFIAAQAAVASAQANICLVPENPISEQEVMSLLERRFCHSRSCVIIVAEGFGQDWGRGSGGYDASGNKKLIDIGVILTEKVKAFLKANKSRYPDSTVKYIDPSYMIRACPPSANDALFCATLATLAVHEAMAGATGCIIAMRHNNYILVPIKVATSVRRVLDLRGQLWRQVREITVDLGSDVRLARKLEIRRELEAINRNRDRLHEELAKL
Sequence of DNA dC->dU-editing enzyme APOBEC-3G (Homo sapiens) (Q9HC16 whole entry, looked up): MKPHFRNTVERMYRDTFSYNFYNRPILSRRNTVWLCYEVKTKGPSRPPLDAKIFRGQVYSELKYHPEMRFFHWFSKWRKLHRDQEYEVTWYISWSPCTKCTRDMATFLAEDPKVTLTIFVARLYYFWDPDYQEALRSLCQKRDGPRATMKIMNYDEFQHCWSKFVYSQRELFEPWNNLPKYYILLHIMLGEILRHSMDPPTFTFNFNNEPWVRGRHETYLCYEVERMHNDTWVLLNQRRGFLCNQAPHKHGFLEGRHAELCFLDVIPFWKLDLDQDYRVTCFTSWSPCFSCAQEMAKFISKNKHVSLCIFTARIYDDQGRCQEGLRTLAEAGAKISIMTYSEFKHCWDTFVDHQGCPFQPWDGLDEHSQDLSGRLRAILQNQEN
Sequence of Glucocorticoid receptor (Homo sapiens) (P04150 whole entry, looked up, the tested form may be a part): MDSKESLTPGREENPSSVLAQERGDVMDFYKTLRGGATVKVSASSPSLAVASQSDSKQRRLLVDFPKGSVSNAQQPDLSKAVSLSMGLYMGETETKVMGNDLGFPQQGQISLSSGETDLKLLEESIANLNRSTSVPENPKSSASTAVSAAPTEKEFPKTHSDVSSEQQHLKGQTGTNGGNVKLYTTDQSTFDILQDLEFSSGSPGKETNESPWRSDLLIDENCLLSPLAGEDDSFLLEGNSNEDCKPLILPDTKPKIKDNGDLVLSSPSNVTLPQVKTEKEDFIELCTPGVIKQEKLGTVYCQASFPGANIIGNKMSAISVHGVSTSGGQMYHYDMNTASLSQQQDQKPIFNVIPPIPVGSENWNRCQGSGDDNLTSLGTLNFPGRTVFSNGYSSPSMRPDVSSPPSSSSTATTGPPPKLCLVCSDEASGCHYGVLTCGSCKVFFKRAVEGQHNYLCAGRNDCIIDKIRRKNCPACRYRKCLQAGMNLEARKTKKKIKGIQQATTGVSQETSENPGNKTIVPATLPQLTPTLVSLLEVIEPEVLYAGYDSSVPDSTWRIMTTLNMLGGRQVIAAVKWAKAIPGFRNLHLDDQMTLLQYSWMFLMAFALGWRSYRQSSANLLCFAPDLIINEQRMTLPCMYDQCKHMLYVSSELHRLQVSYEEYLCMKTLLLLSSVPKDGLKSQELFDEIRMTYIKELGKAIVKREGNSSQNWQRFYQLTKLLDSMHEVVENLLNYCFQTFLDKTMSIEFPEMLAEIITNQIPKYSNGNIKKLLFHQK
Sequence of Cytochrome P450 1A2 (Homo sapiens) (P05177 whole entry, looked up): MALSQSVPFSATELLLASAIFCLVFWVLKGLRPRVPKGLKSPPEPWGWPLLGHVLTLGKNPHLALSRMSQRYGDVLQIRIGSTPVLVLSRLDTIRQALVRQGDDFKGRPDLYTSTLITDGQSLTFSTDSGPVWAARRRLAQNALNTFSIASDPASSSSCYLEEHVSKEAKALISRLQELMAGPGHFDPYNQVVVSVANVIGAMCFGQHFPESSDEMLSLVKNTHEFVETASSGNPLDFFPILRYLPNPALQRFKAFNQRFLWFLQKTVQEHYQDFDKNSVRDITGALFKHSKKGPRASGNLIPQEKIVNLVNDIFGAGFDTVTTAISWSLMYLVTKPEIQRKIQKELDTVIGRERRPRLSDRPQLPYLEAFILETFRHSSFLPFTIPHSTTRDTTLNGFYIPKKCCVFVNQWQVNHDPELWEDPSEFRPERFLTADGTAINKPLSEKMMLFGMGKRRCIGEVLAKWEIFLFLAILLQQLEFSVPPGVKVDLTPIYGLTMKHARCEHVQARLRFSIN
Sequence of Cytochrome P450 2C19 (Homo sapiens) (P33261 whole entry, looked up): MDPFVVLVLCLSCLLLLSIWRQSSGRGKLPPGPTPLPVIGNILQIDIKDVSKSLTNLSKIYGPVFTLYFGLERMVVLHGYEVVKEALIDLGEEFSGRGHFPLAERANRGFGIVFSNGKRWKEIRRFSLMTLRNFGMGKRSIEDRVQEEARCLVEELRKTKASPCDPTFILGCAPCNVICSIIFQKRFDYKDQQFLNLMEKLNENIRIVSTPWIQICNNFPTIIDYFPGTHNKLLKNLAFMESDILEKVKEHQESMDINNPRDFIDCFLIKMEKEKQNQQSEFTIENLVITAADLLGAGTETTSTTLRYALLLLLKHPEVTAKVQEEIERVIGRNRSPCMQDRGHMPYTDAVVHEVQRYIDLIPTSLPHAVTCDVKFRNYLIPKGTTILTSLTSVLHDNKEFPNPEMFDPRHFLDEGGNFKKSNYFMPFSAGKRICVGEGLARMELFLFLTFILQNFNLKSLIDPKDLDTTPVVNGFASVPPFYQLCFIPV

CCCCC[C@H](O)/C=C\[C@H]1[C@H](C/C=C\CCCC(=O)O)[C@@H](O)C[C@H]1O (tested in a mixture with another compound)
inactive: activity change, negative = inhibition [1] 11.1% | outcome [2] | Potency [3] > 20.6 µM | Potency [4] > 20.6 µM | outcome [5] | Potency [6] | Potency (7G8) | Potency (ATS189) | Potency (ATS95) | Potency (CP203) | Potency (CP215) | Potency (CP286) | Potency (CP335) | Potency (DIV14) | Potency (DIV17) | Potency (GB4) | Potency (W2)

Nc1ncn([C@H]2O[C@@H](CO)[C@@H](O)[C@@H]2O)c(=O)n1
inactive: activity change, negative = inhibition [1] -16.5% | Potency [3] > 20.6 µM | Potency [4] > 20.6 µM

CC(C)(C)NC(=O)[C@@H]1C[C@H]2CCCC[C@@H]2CN1C[C@H](O)[C@H](Cc1ccccc1)NC(=O)[C@@H](CC(N)=O)NC(=O)c1ccc2ccccc2n1
inactive: activity change, negative = inhibition [1] -14.7% | Potency [4] > 20.6 µM

Cc1cc2ccc(=O)oc2cc1OC[C@@H](O)C(C)(C)O
inactive: Potency [3] > 46 µM | Potency [4] > 46 µM | Potency [8] | outcome [9]
active: Potency [7] 39.8 µM

C[C@H]1CS(=O)(=O)CCN1/N=C\c1ccc([N+](=O)[O-])o1
inactive: activity change, negative = inhibition [1] 1.33% | outcome [2] | Potency [3] > 20.6 µM | Potency [4] > 20.6 µM | outcome [5] | Potency [6] | Potency (ATS189) | Potency (ATS95) | Potency (CP203) | Potency (CP215) | Potency (CP286) | Potency (CP335)

C1CCN2C[C@@H]3C[C@@H](CN4CCCC[C@H]34)[C@H]2C1
inactive: activity change, negative = inhibition [1] -16.7% | Potency [3] > 20.6 µM and > 46 µM | Potency [4] > 20.6 µM and > 46 µM | outcome [5] | Potency [6] | Potency (7G8) | Potency (ATS189) | Potency (ATS95) | Potency (CP203) | Potency (CP286) | Potency (CP335) | Potency (DIV14) | Potency (DIV17) | Potency (GB4)

COc1cc(N[C@@H](C)CCCN)c2ncccc2c1
active: Potency (7G8) 0.316 µM | Potency (ATS189) 2.24 µM | Potency (ATS95) 3.16 µM | Potency (CP203) 3.61 µM | Potency (CP215) 3.61 µM | Potency (CP286) 0.891 µM | Potency (CP335) 4.05 µM | Potency (DIV14) 0.572 µM | Potency (DIV17) 0.642 µM | Potency (GB4) 0.809 µM | Potency (W2) 2.03 µM
inactive: outcome [2] | outcome [5]

CC[C@](C)(CN(C)C)OC(=O)c1ccccc1
active: Potency (W2) 2.87 µM
inactive: activity change, negative = inhibition [1] -26.6% | outcome [2] | Potency [3] > 20.6 µM | outcome [5] | Potency [6] | Potency (7G8) | Potency (ATS189) | Potency (ATS95) | Potency (CP215) | Potency (CP286) | Potency (DIV17)

O=c1cc(-c2cccc(O)c2)oc2cc(O)ccc12
active: Potency [7] 5.01 µM
inactive: Potency [3] > 46 µM | Potency [4] > 46 µM | Potency [8] | outcome [9]

CC(C)n1c(/C=C\[C@@H](O)C[C@@H](O)CC(=O)O)c(-c2ccc(F)cc2)c2ccccc21
inactive: activity change, negative = inhibition [1] 6.57% | outcome [2] | Potency [3] > 20.6 µM | Potency [4] > 20.6 µM

COC(=O)[C@@H]1[C@@H]2C[C@H]3c4[nH]c5cc(OC)ccc5c4CCN3C[C@@H]2C[C@H](OC(=O)c2cc(OC)c(OC)c(OC)c2)[C@H]1OC
inactive: activity change, negative = inhibition [1] -10.5% | outcome [2] | Potency [3] > 20.6 µM | Potency [4] > 20.6 µM

Clc1ccc([C@H](Cn2ccnc2)OCc2c(Cl)cccc2Cl)c(Cl)c1
inactive: outcome [2] | Potency [3] > 20.6 µM | Potency [4] > 20.6 µM
active: Potency (7G8) 1.58 µM | Potency (ATS189) 3.98 µM | Potency (CP203) 6.42 µM | Potency (CP215) 5.73 µM | Potency (DIV14) 5.1 µM | Potency (DIV17) 4.05 µM | Potency (GB4) 4.55 µM | Potency (W2) 2.03 µM

CC1(C)S[C@@H]2[C@H](NC(=O)[C@@H](N)c3ccccc3)C(=O)N2[C@H]1C(=O)O[C@H]1OC(=O)c2ccccc21
inactive: Potency [7] | outcome [5] | Potency [6] | Potency (7G8) | Potency (ATS189) | Potency (ATS95) | Potency (CP203) | Potency (CP215) | Potency (CP286) | Potency (CP335) | Potency (DIV14) | Potency (DIV17) | Potency (GB4) | Potency (W2)

CCN(CCCCOC(=O)c1ccc(OC)c(OC)c1)[C@@H](C)Cc1ccc(OC)cc1
inactive: outcome [2] | Potency [3] > 20.6 µM | Potency [4] > 20.6 µM | Potency [6] | Potency (ATS189) | Potency (CP215) | Potency (GB4)

C[C@@H]1O[C@H](O[C@@H]2[C@H](C)O[C@H](O[C@@H]3[C@H](C)O[C@H](O[C@H]4CC[C@]5(C)[C@@H](CC[C@@H]6[C@H]5C[C@@H](O)[C@]5(C)[C@@H](C7=CC(=O)OC7)CC[C@]65O)C4)C[C@@H]3O)C[C@@H]2O)C[C@H](O)[C@@H]1O
inactive: Potency [7] | Potency [3] > 20.6 µM | Potency [4] > 20.6 µM

C[C@@](N)(C(=O)O)c1cccc(CC(=O)O)c1
inactive: Potency [3] > 46 µM | Potency [4] > 46 µM | outcome [9]
